# Experimental data reported in PubChem BioAssay (NCI).
# Where “and” joins values, the source holds several entries; their conditions need not be identical. Equal entries are not always repeated. Compounds without any hit were thinned out: in the full panel of roughly 79,000, 15% have a hit. Some structures have more than one record in an assay (separate samples or runs), and their calls can disagree. Calls of active or inactive are those of the source. No stated cut-off is given here; in the data, active means growth inhibition above about 70%; inactive means the rest.
# Columns and labels:
# [1] = NCI Yeast Anticancer Drug Screen. Data for the rad52 strain (AID 147);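 further: 0% = growth of vehicle-treated control cultures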; details: S. cerevisiae rad52 mutant growth inhibition, stronger effect = higher value
# Method in brief: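 Genetically altered yeast (DNA damage repair defect) treated with compound; inhibition calculated relative to vehicle.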
# [2] = NCI Yeast Anticancer Drug Screen. Data for the wt1 strain (AID 149);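 further: 0% = growth of vehicle-treated wt1 cultures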; details: S. cerevisiae wt1 strain (SPY 50644) growth inhibition, stronger effect = higher value
# Method in brief: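 Using yeast strain wt1, compound-induced growth inhibition was determined against vehicle-treated cultures.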
# [3] = NCI Yeast Anticancer Drug Screen. Data for the rad50EPP+ strain (AID 151);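 further: 0% = growth of vehicle-treated control cultures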; details: S. cerevisiae rad50 mutant strain, stronger effect = higher value
# Method in brief: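 Strain rad50EPP+; compound exposure; % growth inhibition vs vehicle.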
# [4] = NCI Yeast Anticancer Drug Screen. Data for the mgt1 strain (AID 153); details: S. cerevisiae mgt1 mutant growth inhibition, stronger effect = higher value
# Method in brief: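 Read-out: yeast growth inhibition vs vehicle control. Strain mgt1, drawn from a panel altered in DNA damage repair or cell cycle control.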
# [5] = NCI Yeast Anticancer Drug Screen. Data for the rad50 strain (AID 155);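 further: 0% = growth of vehicle-only cultures of the same strain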; details: S. cerevisiae rad50 strain growth inhibition, stronger effect = higher value
# Method in brief: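 Relative growth inhibition (compound vs vehicle) was measured in yeast with a defined repair-gene alteration.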
# [6] = NCI Yeast Anticancer Drug Screen. Data for the mec2-1 strain (AID 157); details: S. cerevisiae mec2-1 strain, stronger effect = higher value
# Method in brief: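 Cells of the genetically defined mec2-1 yeast strain are incubated with test compound. Inhibition of growth is calculated against vehicle-treated controls.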
# [7] = NCI Yeast Anticancer Drug Screen. Data for the sgs1 mgt1 strain (AID 161);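 further: 0% = growth of cultures given vehicle only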; details: S. cerevisiae sgs1 mgt1 strain, stronger effect = higher value
# Method in brief: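 Test agents were incubated with a DNA-repair-mutant yeast strain. Growth was then read and compared against vehicle-treated controls.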
# [8] = NCI Yeast Anticancer Drug Screen. Data for the CLN2oe strain (AID 163);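 further: 0% = growth of vehicle-only control cultures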; details: S. cerevisiae CLN2oe strain, stronger effect = higher value
# Method in brief: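 Strain altered in cell-cycle control, incubated with compound; growth compared to solvent-treated controls.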
# [9] = NCI Yeast Anticancer Drug Screen. Data for the cln2 rad14 strain (AID 165);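 further: 0% = growth equal to vehicle treated cultures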; details: S. cerevisiae cln2 rad14 strain, stronger effect = higher value
# Method in brief: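 The screen exposed genetically defined yeast (cln2 rad14) to test compounds and scored growth inhibition relative to vehicle-treated controls.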
# [10] = NCI Yeast Anticancer Drug Screen. Data for the bub3 strain (AID 167); details: S. cerevisiae bub3 mutant strain, stronger effect = higher value
# Method in brief: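 Screening used yeast with an engineered genetic alteration affecting cell cycle control. Compound-exposed cultures were compared with vehicle cultures, and reduced growth was taken as inhibition.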
# [11] = NCI Yeast Anticancer Drug Screen. Data for the mlh1 strain (AID 171);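 further: 0% = growth of vehicle-treated control cultures of the same strain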; details: S. cerevisiae mlh1 strain growth inhibition, stronger effect = higher value
# Method in brief: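 Yeast screen: mutant strain plus compound, growth scored against vehicle control wells.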
# [12] = NCI Yeast Anticancer Drug Screen. Data for the sgs1 strain (AID 173);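 further: 0% = growth of vehicle-only control cultures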; details: S. cerevisiae sgs1 mutant, stronger effect = higher value
# Method in brief: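 Inhibition of yeast growth served as the measure. The mutant strain was treated with each compound, and growth was normalised to cultures receiving vehicle alone.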
# [13] = NCI Yeast Anticancer Drug Screen. Data for the mlh1 rad18 strain (AID 175); details: S. cerevisiae mlh1 rad18 strain growth inhibition, stronger effect = higher value
# Method in brief: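 Compound-treated yeast growth, normalised to vehicle controls. Strain bears defined DNA repair mutations.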
# [14] = NCI Yeast Anticancer Drug Screen. Data for the rad18 strain (AID 177); details: S. cerevisiae rad18 mutant growth inhibition, stronger effect = higher value
# Method in brief: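 Inhibition values reflect reduced yeast growth compared with vehicle-treated controls, using a strain engineered with a DNA damage repair defect.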
# [15] = NCI Yeast Anticancer Drug Screen. Data for the rad14 strain (AID 159);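 further: 0% = growth of vehicle-treated control cultures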; details: S. cerevisiae rad14 strain growth inhibition, stronger effect = higher value
# Method in brief: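 Screen for anticancer potential: a yeast strain altered in DNA damage repair is grown with compound, and reduced growth is quantified against vehicle controls.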
# [16] = NCI Yeast Anticancer Drug Screen. Data for the wt2 strain (AID 169);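 further: 0% = growth of vehicle-treated yeast cultures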; details: S. cerevisiae wt2 strain growth inhibition, stronger effect = higher value
# Method in brief: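 Steps: yeast strain treated with compound; growth recorded; inhibition calculated relative to cultures given vehicle alone.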
# [17] = at 5.0 µM (retest, dose inferred, filed as 0.5)
# [18] = at 50.0 µM (retest, dose inferred, filed as 5.0)
smiles,measurement,setting,value
O=[N+]([O-])c1oc2ccc3ccccc3c2c1CCO,growth inhibition,[1]; at 1.2 µM,89% (active)
same,growth inhibition,[1]; at 3.7 µM,94% (active)
same,growth inhibition,[1]; at 11.0 µM,97% (active)
same,growth inhibition,[1]; at 33.0 µM,98% (active)
same,growth inhibition,[1]; at 100.0 µM,98% (active)
same,growth inhibition,[2]; at 1.2 µM,2% (inactive)
same,growth inhibition,[2]; at 3.7 µM,14% (inactive)
same,growth inhibition,[2]; at 11.0 µM,75% (active)
same,growth inhibition,[2]; at 33.0 µM,97% (active)
same,growth inhibition,[2]; at 100.0 µM,98% (active)
same,growth inhibition,[3]; at 1.2 µM,63% (inactive)
same,growth inhibition,[3]; at 3.7 µM,84% (active)
same,growth inhibition,[3]; at 11.0 µM,95% (active)
same,growth inhibition,[3]; at 33.0 µM,97% (active)
same,growth inhibition,[3]; at 100.0 µM,98% (active)
same,growth inhibition,[4]; at 1.2 µM,7% (inactive)
same,growth inhibition,[4]; at 3.7 µM,27% (inactive)
same,growth inhibition,[4]; at 11.0 µM,85% (active)
same,growth inhibition,[4]; at 33.0 µM,98% (active)
same,growth inhibition,[4]; at 100.0 µM,99% (active)
same,growth inhibition,[5]; at 1.2 µM,83% (active)
same,growth inhibition,[5]; at 3.7 µM,90% (active)
same,growth inhibition,[5]; [17],89% (active)
same,growth inhibition,[5]; at 11.0 µM,96% (active)
same,growth inhibition,[5]; at 33.0 µM,98% (active)
same,growth inhibition,[5]; [18],99% (active)
same,growth inhibition,[5]; at 50.0 µM,99% (active)
same,growth inhibition,[5]; at 100.0 µM,98% (active)
same,growth inhibition,[6]; at 1.2 µM,79% (active)
same,growth inhibition,[6]; at 3.7 µM,92% (active)
same,growth inhibition,[6]; [17],97% (active)
same,growth inhibition,[6]; at 11.0 µM,98% (active)
same,growth inhibition,[6]; at 33.0 µM,99% (active)
same,growth inhibition,[6]; [18],99% (active)
same,growth inhibition,[6]; at 50.0 µM,98.2% (active)
same,growth inhibition,[6]; at 100.0 µM,99% (active)
same,growth inhibition,[7]; [17],92% (active)
same,growth inhibition,[7]; [18],98% (active)
same,growth inhibition,[7]; at 50.0 µM,99.3% (active)
same,growth inhibition,[8]; at 1.2 µM,29% (inactive)
same,growth inhibition,[8]; at 3.7 µM,66% (inactive)
same,growth inhibition,[8]; at 11.0 µM,87% (active)
same,growth inhibition,[8]; at 33.0 µM,97% (active)
same,growth inhibition,[8]; at 100.0 µM,99% (active)
same,growth inhibition,[9]; [17],98% (active)
same,growth inhibition,[9]; [18],99% (active)
same,growth inhibition,[9]; at 50.0 µM,98.5% (active)
same,growth inhibition,[10]; at 1.2 µM,-17% (inactive)
same,growth inhibition,[10]; at 3.7 µM,-3% (inactive)
same,growth inhibition,[10]; [17],14% (inactive)
same,growth inhibition,[10]; at 11.0 µM,78% (active)
same,growth inhibition,[10]; at 33.0 µM,98% (active)
same,growth inhibition,[10]; [18],99% (active)
same,growth inhibition,[10]; at 50.0 µM,97.8% (active)
same,growth inhibition,[10]; at 100.0 µM,99% (active)
same,growth inhibition,[11]; at 1.2 µM,10% (inactive)
same,growth inhibition,[11]; at 3.7 µM,44% (inactive)
same,growth inhibition,[11]; at 11.0 µM,88% (active)
same,growth inhibition,[11]; at 33.0 µM,98% (active)
same,growth inhibition,[11]; at 100.0 µM,99% (active)
same,growth inhibition,[12]; at 1.2 µM,82% (active)
same,growth inhibition,[12]; at 3.7 µM,88% (active)
same,growth inhibition,[12]; at 11.0 µM,95% (active)
same,growth inhibition,[12]; at 33.0 µM,98% (active)
same,growth inhibition,[12]; at 100.0 µM,99% (active)
same,growth inhibition,[13]; [17],95% (active)
same,growth inhibition,[13]; [18],99% (active)
same,growth inhibition,[13]; at 50.0 µM,96.7% (active)
same,growth inhibition,[14]; at 1.2 µM,97% (active)
same,growth inhibition,[14]; at 3.7 µM,96% (active)
same,growth inhibition,[14]; at 11.0 µM,97% (active)
same,growth inhibition,[14]; at 33.0 µM,98% (active)
same,growth inhibition,[14]; at 100.0 µM,99% (active)
C/C(=N\O)c1ccc2ccc3ccccc3c2c1,growth inhibition,[1]; at 1.2 µM,-2% (inactive)
same,growth inhibition,[1]; at 3.7 µM,11% (inactive)
same,growth inhibition,[1]; at 11.0 µM,49% (inactive)
same,growth inhibition,[1]; at 33.0 µM,95% (active)
same,growth inhibition,[1]; at 100.0 µM,95% (active)
same,growth inhibition,[2]; at 1.2 µM,-4% (inactive)
same,growth inhibition,[2]; at 3.7 µM,-5% (inactive)
same,growth inhibition,[2]; at 11.0 µM,-9% (inactive)
same,growth inhibition,[2]; at 33.0 µM,7% (inactive)
same,growth inhibition,[2]; at 100.0 µM,93% (active)
same,growth inhibition,[3]; at 1.2 µM,12% (inactive)
same,growth inhibition,[3]; at 3.7 µM,35% (inactive)
same,growth inhibition,[3]; at 11.0 µM,74% (active)
same,growth inhibition,[3]; at 33.0 µM,90% (active)
same,growth inhibition,[3]; at 100.0 µM,94% (active)
same,growth inhibition,[5]; at 1.2 µM,4% (inactive)
same,growth inhibition,[5]; at 3.7 µM,12% (inactive)
same,growth inhibition,[5]; [17],-142% (inactive) and 7% (inactive)
same,growth inhibition,[5]; at 11.0 µM,68% (inactive)
same,growth inhibition,[5]; at 33.0 µM,95% (active)
same,growth inhibition,[5]; [18],85% (active) and 65% (inactive)
same,growth inhibition,[5]; at 50.0 µM,96.3% (active) and 78.3% (active)
same,growth inhibition,[5]; at 100.0 µM,97% (active)
same,growth inhibition,[6]; at 1.2 µM,0% (inactive)
same,growth inhibition,[6]; at 3.7 µM,1% (inactive)
same,growth inhibition,[6]; [17],-43% (inactive) and -1% (inactive)
same,growth inhibition,[6]; at 11.0 µM,15% (inactive)
same,growth inhibition,[6]; at 33.0 µM,30% (inactive)
same,growth inhibition,[6]; [18],-2% (inactive) and 31% (inactive)
same,growth inhibition,[6]; at 50.0 µM,93.7% (active) and 7.85% (inactive)
same,growth inhibition,[6]; at 100.0 µM,94% (active)
same,growth inhibition,[15]; at 1.2 µM,2% (inactive)
same,growth inhibition,[15]; at 3.7 µM,12% (inactive)
same,growth inhibition,[15]; at 11.0 µM,22% (inactive)
same,growth inhibition,[15]; at 33.0 µM,41% (inactive)
same,growth inhibition,[15]; at 100.0 µM,94% (active)
same,growth inhibition,[7]; [17],-60% (inactive) and 0% (inactive)
same,growth inhibition,[7]; [18],53% (inactive) and 65% (inactive)
same,growth inhibition,[7]; at 50.0 µM,93.1% (active) and 80.3% (active)
same,growth inhibition,[8]; at 1.2 µM,-1% (inactive)
same,growth inhibition,[8]; at 3.7 µM,2% (inactive)
same,growth inhibition,[8]; at 11.0 µM,6% (inactive)
same,growth inhibition,[8]; at 33.0 µM,28% (inactive)
same,growth inhibition,[8]; at 100.0 µM,87% (active)
same,growth inhibition,[9]; [17],-49% (inactive) and -8% (inactive)
same,growth inhibition,[9]; [18],12% (inactive) and 31% (inactive)
same,growth inhibition,[9]; at 50.0 µM,77.6% (active) and 30.2% (inactive)
same,growth inhibition,[10]; at 1.2 µM,4% (inactive)
same,growth inhibition,[10]; at 3.7 µM,3% (inactive)
same,growth inhibition,[10]; [17],-50% (inactive) and 1% (inactive)
same,growth inhibition,[10]; at 11.0 µM,29% (inactive)
same,growth inhibition,[10]; at 33.0 µM,78% (active)
same,growth inhibition,[10]; [18],72% (active)
same,growth inhibition,[10]; at 50.0 µM,94.5% (active) and 56.8% (inactive)
same,growth inhibition,[10]; at 100.0 µM,94% (active)
same,growth inhibition,[16]; at 1.2 µM,-1% (inactive)
same,growth inhibition,[16]; at 3.7 µM,-1% (inactive)
same,growth inhibition,[16]; at 11.0 µM,0% (inactive)
same,growth inhibition,[16]; at 33.0 µM,35% (inactive)
same,growth inhibition,[16]; at 100.0 µM,92% (active)
same,growth inhibition,[12]; at 1.2 µM,-2% (inactive)
same,growth inhibition,[12]; at 3.7 µM,-3% (inactive)
same,growth inhibition,[12]; at 11.0 µM,33% (inactive)
same,growth inhibition,[12]; at 33.0 µM,80% (active)
same,growth inhibition,[12]; at 100.0 µM,95% (active)
same,growth inhibition,[13]; [17],-113% (inactive) and 3% (inactive)
same,growth inhibition,[13]; [18],75% (active) and 64% (inactive)
same,growth inhibition,[13]; at 50.0 µM,96.2% (active) and 82.8% (active)
same,growth inhibition,[14]; at 1.2 µM,5% (inactive)
same,growth inhibition,[14]; at 3.7 µM,13% (inactive)
same,growth inhibition,[14]; at 11.0 µM,52% (inactive)
same,growth inhibition,[14]; at 33.0 µM,92% (active)
same,growth inhibition,[14]; at 100.0 µM,94% (active)
